The list is not random: actives were taken first. Their share in the collection is about 0.5%.
Keap1-Nrf2 PPI: inhibitors of human Keap1-Nrf2 protein-protein interaction; Q14145; Keap1 Kelch-Nrf2 peptide fluorescence polarization, 1536-well; inhibition, % at 9.4 µM; 340,000 tested, 0.15% active; AID 504523; in the data active means inhibition above about 12%;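 further: human Keap1 Kelch domain with fluorescein labeled Nrf2 9mer peptide probe; 0% = neutral control wells and 100% = peptide positive control; higher means more block of Keap1 binding to Nrf2 peptide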
Target sequence (Q14145 whole entry, looked up, the tested form may be a part): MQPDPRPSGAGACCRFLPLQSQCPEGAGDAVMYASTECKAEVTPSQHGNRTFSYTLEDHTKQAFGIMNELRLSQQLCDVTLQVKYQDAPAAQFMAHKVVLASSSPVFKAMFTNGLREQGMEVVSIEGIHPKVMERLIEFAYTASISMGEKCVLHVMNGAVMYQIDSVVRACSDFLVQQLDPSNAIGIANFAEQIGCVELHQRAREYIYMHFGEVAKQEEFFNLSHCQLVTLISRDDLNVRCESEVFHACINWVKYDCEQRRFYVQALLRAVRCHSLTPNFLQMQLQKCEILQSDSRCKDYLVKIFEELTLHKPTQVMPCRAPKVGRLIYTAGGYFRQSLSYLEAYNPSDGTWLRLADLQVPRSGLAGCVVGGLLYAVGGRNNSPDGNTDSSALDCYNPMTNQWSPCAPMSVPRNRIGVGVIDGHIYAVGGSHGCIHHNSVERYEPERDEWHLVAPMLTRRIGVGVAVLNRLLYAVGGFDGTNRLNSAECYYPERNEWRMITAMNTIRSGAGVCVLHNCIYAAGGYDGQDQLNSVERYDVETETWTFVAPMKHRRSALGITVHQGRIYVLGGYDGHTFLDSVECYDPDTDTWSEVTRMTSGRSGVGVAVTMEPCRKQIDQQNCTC
LANA DNA inh: KSHV C-LANA DNA binding inhibition | MBP-C-LANA/FAM-LBS DNA binding, fluorescence polarization | inhibition, % at 9 µM | 340,000 tested, 0.078% active | AID 504423;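 active means highest replicate inhibition at or above 60% at 9 µM, even if other replicates fall short; inactive means all replicates below 60% inhibition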;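 further: 0% = neutral control wells and 100% = 4 µM acridine orange control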
Cardiac RTF inh: cardiac RTF calcium desensitization; P19429+P45379; IANBD-labeled cardiac RTF, Ca2+ fluorescence; inhibition, % at 7.15 µM; 340,000 tested, 0.12% active; AID 493244;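 active means inhibition above the mean inhibition of all tested compounds plus 3 SD, cut at about 17% in these data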;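 further: assay run at fixed EC70 calcium of 1.6 mM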
RTF Ca sens act: increases calcium sensitivity of human cardiac regulated thin filaments; activation, % at 7.2 µM; P19429+P45379; 340,000 tested, 0.24% active; IANBD-labeled TnC RTF fluorescence at EC20 calcium; 0% EC20 calcium, 100% full calcium;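 active means activation above the mean over all tested compounds plus 3 SD, cut at about 30% in these data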;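 further: rise in fluorescence read as greater calcium sensitivity of cardiac thin filaments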
Keap1 Kelch bind: binders of human Keap1 Kelch domain; shares compounds with Keap1-Nrf2 PPI; Keap1 Kelch thermal shift, delta Tm; hits give high values; max delta Tm, degrees C; 400 tested, 8% active; in the data active means max delta Tm above about 0.48 degrees C
Dye-only ctr: shifts Sypro Orange melt without protein, a false positive; shares compounds with Keap1-Nrf2 PPI; Sypro Orange dye-only thermal melt, no protein, delta Tm; top dose 26 µM; delta Tm, degrees C (concentration not given with the values); 140 tested, under 10 active; AID 651858;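 active means at highest dose tested, delta Tm positive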
The depositor's hits bear a star; / = no result given.

SMILES	Keap1-Nrf2 PPI	LANA DNA inh	Cardiac RTF inh	RTF Ca sens act	Keap1 Kelch bind	Dye-only ctr
CN1CC=C2C(C#N)=C(N)C(C#N)(C#N)C(c3ccncc3)C2C1 (configuration not stated)	15*	43	-21	25	-0.15	-26
O=C1C(=O)c2ccccc2-c2ccccc21	-9	4	9	2	/	/
CN1CCN(c2ccc([N+](=O)[O-])c3no[n+]([O-])c23)CC1	55*	82*	-348	282*	-0.12	-27
CN1/C(=C\C=C2C(=O)NC(=O)NC2=O)C(C)(C)c2ccccc21	32*	28	-182	109*	-0.19	-21
C[C@]12CC[C@H](O)CC1=CC(=O)C1C2CC[C@]2(C)C(=O)CCC12 (some centres not stated)	4	0	-5	0	/	/
CCCCC1(CC)COP(=O)(OCC(Cl)(Cl)Cl)OC1 (configuration not stated)	2	1	11	1	/	/
CC(C)(O)/C=C/C(=O)C(C)(O)C1C(O)CC2(C)C3CC=C4C(C=C(O)C(=O)C4(C)C)C3(C)C(=O)CC12C (configuration not stated)	-65	1	2	-5	/	/
Cn1cc(/C=C2\C(=O)NC(=O)N(c3ccccc3)C2=O)c2ccccc21	49*	88*	-3	2	-0.13	/
Cc1cc(C=C2C(=O)NC(=O)NC2=O)c(C)n1-c1cccnc1	12*	13	-14	-2	-0.1	/
Nc1ccc2c3c(cccc13)-c1ccccc1-2	22*	27	-416	359*	0.37	-23
CCn1cc(CN2CCCC(C(=O)c3sccc3C)C2)cn1 (configuration not stated)	-2	0	-7	-5	/	/
CCCCc1ccc(C(=O)O)nc1	66*	67*	-3	1	-0.03	/
CN1/C(=C\C=Nc2ccccc2)C(C)(C)c2ccccc21	2	2	-23	9	/	/
CCCc1nc2ccccc2c(=O)n1-c1ccc(O)cc1	2	1	-3	9	/	/
Cc1cc(OCC(=O)NC(Cc2ccc(Cl)cc2)C(=O)O)c2c3c(c(=O)oc2c1)CCC3 (configuration not stated)	-7	-1	-4	0	/	/

High-throughput results: PubChem BioAssay, several laboratories
